Assay results taken from the supplement of paper PMC13380429.

test system: Vero E6 infected with SARS-CoV-2; experiment: SARS-CoV-2 infection rate relative to infected DMSO; higher = more infection, active = 60 or less; details: 24 h

SMILES	SARS-CoV-2 infection rate
COCCOC(=O)C1=C(C)NC(C)=C(C(=O)OC(C)C)C1c1cccc([N+](=O)[O-])c1 (centres undefined) [nimodipine] (10 µM)	92% (inactive)
O=C(O)/C=C1\CCCc2ccccc2[C@H]1O (racemic) (10 µM)	100% (inactive)
CC[C@@H](C(=O)[C@@H](C)[C@@H](O)[C@H](C)[C@@H]1O[C@@H]([C@@H](CC)C(=O)O)CC[C@@H]1C)[C@H]1O[C@]2(C=C[C@@H](O)[C@]3(CC[C@@](C)([C@H]4CC[C@](O)(CC)[C@H](C)O4)O3)O2)[C@H](C)C[C@@H]1C [Salinomycin (Procoxacin)] (10 µM)	108% (inactive)
CS(=O)(=O)Nc1ccc2oc3c(OC(F)F)ccc(C(=O)Nc4c(Cl)cncc4Cl)c3c2c1 [oglemilast] (10 µM)	92% (inactive)
CC(=O)O[C@]1(C(C)=O)CC[C@H]2[C@@H]3C[C@H](C)C4=CC(=O)CC[C@]4(C)[C@H]3CC[C@@]21C [medroxyprogesterone-acetate] (10 µM)	105% (inactive)
O=C(O)C1=C[C@@H](O)[C@@H](O)[C@H](O)C1 [shikimic-acid] (10 µM)	108% (inactive)
CN(Cc1ccccc1)C(=O)[C@H](Cc1ccc2ccccc2c1)NC(=O)[C@@H]1CCCN1C(=O)Nc1ccccc1[N+](=O)[O-] (10 µM)	108% (inactive)
COc1ccc(/C=C/C(=O)/C=C(O)/C=C/c2ccc(OC)c(OC)c2)cc1OC (10 µM)	80.5% (inactive)
c1cc(CN2CCCNCCNCCCNCC2)ccc1CN1CCCNCCNCCCNCC1 [plerixafor] (10 µM)	95.5% (inactive)
COc1ccc(CCc2nc3cc(-c4c(C)noc4C)ccc3n2C[C@H](C)N2CCOCC2)cc1Cl (0.833333 µM)	113% (inactive)
c1ccc(CNc2ncnc3[nH]cnc23)cc1 [6-benzylaminopurine] (10 µM)	99% (inactive)
CCCCCCN(CCCCCC)C(=O)Cc1c(-c2ccc(Cl)cc2)[nH]c2ccc(Cl)cc12 (10 µM)	103% (inactive)
CC(C)(CCCCCC(O)CCCCCC(C)(C)C(=O)O)C(=O)O [bempedoic-acid] (10 µM)	110% (inactive)
C=CC1=C(C)C2=CC3=NC(=C(CC(=O)O)C4=NC(=C(C)C4=C(O)O)C=c4[nH]c(c(C)c4CC)=CC1=N2)C(CCC(=O)O)C3C (centres undefined) [chlorophyllin] (10 µM)	94% (inactive)
Cc1cc(OCc2nc(-c3ccccc3Cl)cs2)ccc1OCC(=O)O [GPR120-modulator-1] (10 µM)	100% (inactive)
O=C(c1cc2ccccc2o1)N1CCN(Cc2ccccc2)CC1 [befuraline] (10 µM)	106% (inactive)
CCOP(=S)(OCC)Oc1cc(C)nc(C(C)C)n1 [dimpylate] (10 µM)	116% (inactive)
C[N+](C)(C)CCOC(=O)CCC(=O)OCC[N+](C)(C)C [succinylcholine-chloride] (10 µM)	110% (inactive)
Nc1nc(O)c2ncn(CCC(CO)CO)c2n1 [penciclovir] (10 µM)	93.5% (inactive)
COc1ccsc1CNCC[C@@]1(c2ccccn2)CCOC2(CCCC2)C1 (10 µM)	103% (inactive)
CCN(CC)CCOC(=O)C1(C2CCCCC2)CCCCC1 [dicycloverine] (10 µM)	90% (inactive)
C#C[C@]1(O)CC[C@H]2[C@@H]3CCC4=Cc5oncc5C[C@]4(C)[C@H]3CC[C@@]21C [danazol] (10 µM)	72% (inactive)
O=C(O)CNC(=O)c1nc(Cl)c2ccccc2c1O (10 µM)	102% (inactive)
C[C@@H]1COCCN1c1cc(C2([S@](C)(=N)=O)CC2)nc(-c2ccnc3[nH]ccc23)n1 (0.833333 µM)	90% (inactive)
CCCC(CCC)C(=O)NCC(N)=O [valrocemide] (10 µM)	108% (inactive)
CNC(=O)c1cc2c(cn1)[nH]c1ccccc12 (10 µM)	85.5% (inactive)
CCCCCCCCCCC(=O)O[C@H]1CC[C@H]2[C@@H]3CCC4=CC(=O)CC[C@]4(C)[C@H]3CC[C@]12C [Testosterone (undecanoate)] (10 µM)	98.5% (inactive)
O=C(O)Cn1nnc(-c2cc(N3CCC(Oc4cc(F)ccc4Br)CC3)no2)n1 (10 µM)	104% (inactive)
CCCCCCCCCCCCCC(=O)OC(C)C [isopropyl-myristate] (10 µM)	95.5% (inactive)
